# Results: the supplement of paper PMC3334620
# The full ranking holds about 33,000 sequences; the median of “E-score (-0.5 to 0.5)” is about -0.016, and the highest 2% start at about 0.31. Many of the other results were omitted from the sample, so the highest values are more common in it than they were.
# Molecular target: Cst6 (UniProt P40535)
# Assay: PBM E-score (8-mer binding enrichment) (E-score (-0.5 to 0.5)); higher = stronger / more preferred TF binding
# Conditions: protein concentration: 200 nM; construct: GST-DNA-binding domain
# Protocol: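 Universal 'all 10-mer' protein binding microarrays (Agilent AMADID 015681) probed with GST-tagged S. cerevisiae TFs (full-length or DBD) made by in vitro transcription/translation (PURExpress), about 100-200 nM. Bound TF was detected with fluorescent anti-GST. Each ungapped 8-mer (which stands for itself and its reverse complement) is scored by the PBM enrichment score (E-score), a modified Wilcoxon-Mann-Whitney statistic from -0.5 to +0.5, computed with the Universal PBM Analysis Suite. Scale: above 0.35 generally sequence-specific binding.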
# Sequence of UniProt P40535 (P40535 whole entry): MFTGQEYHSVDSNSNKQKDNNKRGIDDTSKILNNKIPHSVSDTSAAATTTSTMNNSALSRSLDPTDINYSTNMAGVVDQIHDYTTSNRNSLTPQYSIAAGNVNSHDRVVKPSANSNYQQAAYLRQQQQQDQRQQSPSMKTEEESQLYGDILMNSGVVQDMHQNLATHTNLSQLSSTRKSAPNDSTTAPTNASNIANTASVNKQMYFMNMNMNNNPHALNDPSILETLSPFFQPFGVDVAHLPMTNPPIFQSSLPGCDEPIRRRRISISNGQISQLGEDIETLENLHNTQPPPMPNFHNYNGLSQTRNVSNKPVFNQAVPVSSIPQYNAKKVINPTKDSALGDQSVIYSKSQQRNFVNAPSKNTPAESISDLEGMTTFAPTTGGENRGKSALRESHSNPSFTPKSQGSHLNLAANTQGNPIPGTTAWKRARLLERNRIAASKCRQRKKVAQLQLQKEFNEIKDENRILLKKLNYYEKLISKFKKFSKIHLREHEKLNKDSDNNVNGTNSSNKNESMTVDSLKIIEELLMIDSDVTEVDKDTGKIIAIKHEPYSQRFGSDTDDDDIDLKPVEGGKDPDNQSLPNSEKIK
row,Sequence,PBM E-score
1,AGAACGGG,-0.0993
2,AGTCTTCA,-0.0551
3,AGTGACGG,0.301
4,TCTGTCAA,0.111
5,AACGCACG,0.179
6,AAGCCGTA,0.173
7,GGGAAAGA,-0.0768
8,CGGTGACA,0.266
9,CAATGACG,0.469
10,TCACGTCA,0.49
11,ACGTCACG,0.49
12,AGAAGTCA,0.0402
13,GAAACCTA,-0.148
14,CCAGTGTC,-0.108
15,ATGTAAGA,0.339
16,CCACTTCA,-0.197
17,ATCAGTGA,0.136
18,GCGTATTA,0.0768
19,CTCACATC,0.0865
20,TATCGTCA,0.397
21,ATCAAAGG,-0.0902
22,CTCACCGA,0.048
23,GTATGTCA,0.422
24,ATTATGTA,0.355
25,ACAAAGAA,0.247

row,Sequence,PBM E-score
1,ACTATGAC,0.264
2,CCTGGGAA,-0.136
3,AAGCTTTC,0.0818
4,AGTCACTA,0.209
5,ATTACCTG,0.14
6,GTCATCGA,0.348
7,CGCGGCAC,0.324
8,ACGTCAGG,0.413
9,GCGTAACA,0.195
10,AACTGAAG,0.0725
11,ACGGCGGC,0.156
12,AGGCCGTA,0.0502
13,CACGTAAG,0.292
14,CGGTCCTC,-0.133
15,TCGCCTAA,-0.0175
16,AAGAACAG,0.0582
17,TCATGAGA,0.214
18,CCGCTCCA,-0.152
19,AGGTATAC,0.0822
20,CAACCACC,-0.251
21,CGACAACA,0.243
22,CGGCTAGA,-0.038
23,GAGTTGGA,-0.0506
24,GGGCTGTA,-0.256
25,GTTGCCGA,0.0213

row,Sequence,PBM E-score
1,CTCAATGA,0.14
2,ATTCTTAG,0.0174
3,CTTCCTCC,-0.235
4,CATACGTA,0.383
5,ACGTAAAG,0.306
6,CTTCCCGA,-0.0284
7,AACACAAA,0.0222
8,GCGGCGCC,0.376
9,TACGTATA,0.328
10,GGGAAGAA,-0.0773
11,ATTACAAC,0.226
12,AAGGATGA,0.0593
13,CGAACGAA,0.0744
14,CTTGATGA,0.24
15,AAGTAAGC,0.0657
16,TAATTACA,0.277
17,CGCTGCGA,0.0077
18,TGTAATAA,0.329
19,ACGTACGC,0.229
20,ACAAAAAT,0.279
21,ACGTCAGA,0.464
22,TGACCTCA,0.45
23,CCTGCGCG,-0.0722
24,CGGTCATA,0.298
25,ATGATGAG,0.232

row,Sequence,PBM E-score
1,AAAGGGAG,-0.152
2,ACCGGATA,-0.0988
3,TCGGCTCA,-0.0753
4,CCATTCTA,-0.0992
5,ATACGTAA,0.463
6,AGTAATCA,0.116
7,ACAAGAAA,0.237
8,CGGTGACC,0.115
9,GCTATATA,0.167
10,CGATATCA,0.145
11,GTGATGAA,0.154
12,ACGGCTTC,0.0724
13,ATTATGTC,0.359
14,GTTTGGTA,0.213
15,CTAGACTC,-0.329
16,CTACGTAC,0.00059
17,AGTTCCCG,-0.205
18,AAAAATAG,0.118
19,GAGCACCA,-0.219
20,ATGCGTCG,0.0508
21,TCACGGCA,0.224
22,ACCGGGTG,-0.19
23,ATAGATGG,-0.129
24,CGCCAGCC,-0.193
25,CATAATTC,0.203

row,Sequence,PBM E-score
1,AGCTAAAG,-0.0194
2,GCAGCGCC,0.0306
3,CATTCCCG,0.0388
4,AATTGGCG,0.198
5,AAAAATAT,0.309
6,TACGTAGA,0.224
7,ATTGGCCC,-0.36
8,CCAGTTCG,-0.0928
9,ATATAAAT,0.321
10,CACGTATA,0.167
11,ATTTTTAA,0.293
12,ACCGACGA,-0.0237
13,AGAAGTCT,-0.118
14,CATTGAGG,-0.0774
15,CTCGTCAA,0.0507
16,AAGTCACG,0.0378
17,CGCCTCAC,0.135
18,CTCATATA,-0.0189
19,AGGGACGA,0.0201
20,ATGTCACG,0.396
21,AGCGTCAC,0.332
22,CTAATTTA,0.321
23,CTCCAGAC,-0.158
24,AGAAATCG,-0.0866
25,TGAGATCA,0.344

row,Sequence,PBM E-score
1,CAAAAATG,0.133
2,AACCATCC,-0.0939
3,ATGTCAAC,0.251
4,ATATGTCA,0.404
5,ACACGTCA,0.481
6,GCATCAGA,0.159
7,CAATATCA,0.126
8,AGTATTTA,0.171
9,AACGTATA,0.215
10,CAAGAGGC,0.0779
11,ATTTTTAC,0.201
12,CCTGTGGC,-0.117
13,AAAGCGCC,0.113
14,ATCTTTAC,0.162
15,ACGTATGC,0.32
16,AAGCCTGT,-0.0963
17,AACGGCAT,0.346
18,AAGCGTCG,-0.151
19,AGACATCC,-0.211
20,AACAAGTT,0.0438
21,AACGAAAT,0.156
22,ACGGCATC,0.375
23,CAACAGCA,0.00053
24,CAATGATG,0.391
25,TCAACCCA,-0.0214

row,Sequence,PBM E-score
1,AGACCTCA,0.022
2,ACAGATCC,0.0419
3,CATACGGC,0.321
4,AATGACAC,0.273
5,ACGGGACA,-0.177
6,GCACTGCC,0.0838
7,GTAACGTA,0.302
8,GGACGGCA,0.25
9,ATGACGCC,0.442
10,ATGACATG,0.351
11,AATGCACG,0.0682
12,CGGAAGCA,0.151
13,CGCATAAG,0.102
14,AGTAATGC,0.0951
15,CTTGTTAC,0.0412
16,AATGCCGT,0.418
17,CCTAGCTA,-0.162
18,TCCTCCGA,-0.395
19,AATACGTG,0.176
20,CGTCATTA,0.477
21,AATCGGGT,0.191
22,CCGCGCGA,0.255
23,ATCATTTA,0.335
24,AGCACCTA,-0.227
25,AATCATGC,0.0631

row,Sequence,PBM E-score
1,ACATCCCC,-0.119
2,ACCATCTA,-0.207
3,ACGTCAGT,0.472
4,AGACATAA,0.0351
5,TCGTCAGA,0.124
6,GACGTCCC,0.016
7,AGTCAACC,-0.219
8,AAGCAAAC,0.0375
9,AACTGCTC,-0.0302
10,TATCACCA,0.123
11,AGCTTTAA,0.127
12,GTCTAGAA,-0.0503
13,CAAACCAG,-0.0964
14,GACACCAC,-0.0664
15,GGGTCAGA,-0.219
16,ATACATCA,0.398
17,AAGGACGT,0.0462
18,AGTAATAA,0.302
19,AAGTCATG,0.185
20,AATTATTC,0.219
21,CAAACTAG,-0.195
22,AGCGGCAT,0.273
23,CATGACCG,0.0772
24,CTCGCTAA,0.0589
25,AGTACCTA,0.00893

row,Sequence,PBM E-score
1,AAGGGACT,-0.229
2,CTTCCTTC,-0.24
3,CCTCAGAA,-0.0484
4,AACACCTC,-0.0672
5,AGCATCAC,0.0541
6,CCAATGAA,-0.187
7,GCGTCAAA,0.151
8,GTGCATCA,0.0738
9,AATGACGG,0.35
10,ACTGGTTA,0.0197
11,AAATGAAA,0.322
12,AATTAATC,0.197
13,GTTCGTCA,0.269
14,AATAAATA,0.39
15,CACAACCA,0.124
16,GTGACGGA,0.352
17,CTGGACTA,-0.267
18,AAATTAAT,0.248
19,ACCGTCCA,-0.185
20,GAGACACA,-0.0694
